High-throughput results from PubChem BioAssay.
GLS inh = inhibitors of human glutaminase (GLS); O94925; GLS enzymatic activity, qHTS titration; Potency, µM (top dose mostly 45.5 µM), inactives show top-dose activity change, negative = inhibition, usual class: inhibitors; 0.21% of 410,000 active; AID 624170; also: % is scaled to controls: 0 for no effect and ±100 for the full control effect
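Assay buffer: 45 mM KH2PO4 pH 8.2, 0.02% Tween-20. hKGA acts on L-glutamine (1 mM solution added); product glutamate is reported by an oxidase/peroxidase Amplex Red coupling, with fluorescence taken at baseline and 30 min.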
HP1b chromo inh = blocks HP1-beta chromodomain binding to methylated histone tails. P83916. AlphaScreen HP1-beta / biotin-H3K9me3 peptide binding. Potency, µM (series often up to 114 µM), for inactives: at the highest dose activity change, negative = inhibition, most hits filed as inhibitors. 0.56% of 390,000 active. AID 540317; also: nearly all actives have a fitted effect of over 70% in size
Target sequence (P83916 whole entry, looked up): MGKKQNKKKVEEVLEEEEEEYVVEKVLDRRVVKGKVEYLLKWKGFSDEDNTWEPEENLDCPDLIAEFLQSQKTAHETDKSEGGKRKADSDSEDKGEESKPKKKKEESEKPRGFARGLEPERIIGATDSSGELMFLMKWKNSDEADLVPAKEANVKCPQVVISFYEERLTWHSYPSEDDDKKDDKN
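AlphaScreen: HP1-beta (50 nM) preformed 30 min with biotin-H3(1-18)K9me3 peptide (50 nM) in PBS pH 7.4, 0.01% Tween-20. Compound added for 30 min at RT, then streptavidin donor/nickel chelate acceptor beads (10 ug/mL) for 30 min.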
G9a block = blocks human histone lysine methyltransferase G9a; 8.8% of 350,000 active; AID 504332; Potency, µM (doses to about 102 µM), for the others: top-dose activity, negative = inhibition, actives largely listed as inhibitors; G9a H3K9 monomethylation, AlphaScreen, 2 h; also: % is scaled to controls: 0 for no effect and ±100 for the full control effect; nearly all actives have a fitted effect of over 75% in size
Target sequence (Q96KQ7 913-1193 limits assumed): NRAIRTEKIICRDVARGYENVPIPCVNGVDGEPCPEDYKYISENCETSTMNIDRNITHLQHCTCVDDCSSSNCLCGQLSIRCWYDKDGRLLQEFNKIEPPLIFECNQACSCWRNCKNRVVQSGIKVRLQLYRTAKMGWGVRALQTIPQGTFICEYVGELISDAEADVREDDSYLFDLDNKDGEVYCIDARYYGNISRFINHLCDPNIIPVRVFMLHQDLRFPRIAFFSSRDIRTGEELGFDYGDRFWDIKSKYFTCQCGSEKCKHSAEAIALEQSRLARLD
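G9a (20 nM) was preincubated 15 min with compound, then reacted 2 h at room temperature with 500 nM biotin-H3K9 peptide and 20 µM SAM. Monomethyl-H3K9 detected by AlphaScreen using anti-H3K9me1 antibody.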
BAZ2B block = inhibitors of human BAZ2B bromodomain. Q9UIF8. AlphaScreen BAZ2B-H3K14Ac peptide displacement. Potency, µM (highest dose often 114 µM), without a hit: at the highest dose activity change, negative = inhibition, hits mostly inhibitors. 4.4% of 360,000 active; also: % is scaled to controls: 0 for no effect and ±100 for the full control effect; nearly all actives have a fitted effect of over 60% in size
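BAZ2B 50 nM plus b-H3(5-23)K14Ac 50 nM, PBS pH 7.4/0.01% Tween-20, 30 min RT; compound added (max 110 uM), 30 min RT; streptavidin donor/Ni-chelate acceptor beads 10 ug/mL final, 20 min dark; AlphaScreen read.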
JMJD2A Tudor = JMJD2A Tudor domain (human) inhibition. O75164. AlphaScreen JMJD2A-Tudor / H3K4me3 peptide binding. Potency, µM (series often up to 114 µM), without a hit: at the top dose activity change, negative = inhibition, usual class: inhibitors. 4.4% of 390,000 active; also: % is scaled to controls: 0 for no effect and ±100 for the full control effect; nearly all actives have a fitted effect of over 50% in size
The depositor's hits bear a star; ? = inconclusive; · = no result given; ! = not active in a repeat; [ ] = another dose, or the depositor's remark. An excerpt weighted towards active compounds, which were near 10% of everything screened. Calls follow the shape of the dose curve; as a rule, active = well fitted curve in the direction sought with a large enough effect; inconclusive = small, poorly fitted or top-dose-only effect, or another doubt; inactive = no such curve, though single readings can be large; an effect the other way counts as inactive or inconclusive. Potency is read from the fitted curve at half-maximal effect.

SMILES | GLS inh | HP1b chromo inh | G9a block | BAZ2B block | JMJD2A Tudor
c1ccc2c(c1)nc(N1CCOCC1)c1nncn12 | 4% | 27% | -10% | 9% | 3%
COc1ccc(CC2=CC(=O)c3ccccc3C2=O)cc1 | 6% | 13µM* | · | 14µM* | 25µM*
CCc1cc2c3c(c1)C(C)CC(C)(C)N3C(=O)/C2=C1\SC(=O)NC1=O (stereo unspecified) | 0% | ? | 25µM* | ? | 50µM*
CCOc1ccc(-n2cc(C(=O)NCCOC)c3cc(OC)c(OC)cc3c2=O)cc1 | 2% | 0% | -2% | -15% | -5%
N#CC(=C1Nc2ccccc2N1)S(=O)(=O)c1ccccc1 | ? | -17% | · | -12% | 25µM*
CN(C)CC(C)(C)CNC(=S)Nc1ccc(S(=O)(=O)N2CCOCC2)cc1 | 1% | 16% | 10% | -3% | -3%
CCC(CO)Oc1cc(NCc2ccc(C)cc2)c2ncn(C(C)C)c2c1 (stereo unspecified) | 19% | -3% | · | · | 56µM*
O=S1(=O)N=C(N2CCN(Cc3ccc4c(c3)OCO4)CC2)c2ccccc21 | -4% | 8% | -1%[59 µM] | 0% | -5%
Cn1ccnc1SCC(=O)c1ccc(Cl)cc1 | 1% | 2% | 50µM* | -37% | -18%
CC(C)(O)C(=O)NNC(=S)Nc1ccc(F)c(Cl)c1 | ? | 6% | 45µM* | -1% | -15%
C(=N\Nc1nc(Nc2ccccc2)nc(N2CCOCC2)n1)/c1c[nH]c2ccccc12 | 23% | -12% | · | 32µM* | 50µM*
Cc1[nH]c2ccccc2c1-c1csc(N)n1 | 19% | 5% | 79µM* | ? | -32%
CN(C)C(=O)CCc1nc2sc3c(c2c(=O)[nH]1)CCCC3 | 0% | 27% | -7%[59 µM] | 5% | -4%
COC(=O)C1=C(C)N(CCc2ccc(OC)c(OC)c2)C(=O)/C1=C\c1ccc(O)cc1 | -2% | -13% | 10µM* | ? | ?
O=[N+]([O-])c1ccc(O)c(C=Nc2ccc3oc(Cc4ccc(Cl)cc4)nc3c2)c1 | · | · | 28µM* | ? | ·
Cc1csc(NC(=O)c2cc(-c3ccco3)nc3ccccc23)n1 | ? | ? | -24%[59 µM] | ? | ?
CCOc1ccc(S(=O)(=O)N2CCN(C(=O)c3cc([N+](=O)[O-])ccc3N3CCOCC3)CC2)cc1 | 12% | 13% | 3.2µM* | 3% | -16%
CSC1=NCCN1C(=O)Cc1ccc(F)cc1 | -5% | 55% | 15% | 0% | -7%
CC(=O)OCC1=C(C(=O)O)N2C(=O)C(NC(=O)c3ccc(COc4cccc(Cl)c4Cl)o3)C2SC1 (stereo unspecified) | -18% | -4% | 32µM* | 50µM* | ?
N#C/C=C(/N)c1ccc(Br)cc1 | 3% | -6% | -3%[59 µM] | -12% | -6%
COc1ccc(OC)c(CN(CCN2CCOCC2)C(=O)Nc2cccc(Cl)c2)c1 | -3% | ? | -5%[59 µM] | -35% | -14%
COC(=O)COc1cccc2c(=O)n(CC(=O)N3CCC(C)CC3)ccc12 | 0% | -9% | 0% | -1% | -14%
O=C(CN1CCCc2ccccc21)N/N=C/c1ccc(O)cc1O | 31% | -11% | 79µM* | -27% | ?
CCS(=O)(=O)NC(C)C(c1cccs1)N1CCN(c2ccc(OC)cc2)CC1 (stereo unspecified) | 66% | -17% | 14µM* | · | -31%
O=C(C1CCN(CC2CC=CCC2)CC1)N(CCc1ccccc1)Cc1ccccc1 (stereo unspecified) | 1% | 42% | 45µM* | 79µM* | ?
SMILES | GLS inh | HP1b chromo inh | G9a block | BAZ2B block | JMJD2A Tudor
CC(Cc1ccc(O)c(O)c1)C(C)Cc1ccc(O)c(O)c1 (stereo unspecified) | -26% | ? | · | · | 22µM*
Cc1ccc(NC(=S)NC(=O)c2ccc(F)cc2)cc1S(=O)(=O)Nc1ccccc1Cl | 6% | -7% | -3%[59 µM] | -30% | -20%
COc1cc(CN(C)CCc2ccccn2)cc(OC)c1OC | 10% | ? | ? | 20µM* | 7.9µM*
CCCS(=O)(=O)N1CCN(c2ccccn2)CC1 | 2% | 13% | 12% | -7% | -18%
Cn1c(=S)[nH]c2scc(-c3cccs3)c2c1=O | 6% | -13% | 10µM* | -17% | ?
CCOC(=O)NC1(Nc2ccc(C)cc2)Oc2ccccc2O1 | -30% | ? | ? | -11% | ?
CNCC(=O)O | 13% | 9% | 5%[59 µM] | -7% | -36%
N#CC1=C(S)N(c2ccccc2)C(c2ccco2)NC1=O (stereo unspecified) | -2% | 45% | 28µM* | ? | -1%
Nc1nn(-c2ccccc2)c(N)c1N=Nc1cccc(F)c1 | -1% | ? | 20µM* | 35µM* | 35µM*
Cc1cccc(CNC(=O)c2ccc(NC(=O)C3=CSCCO3)cc2)c1 | -30% | 8% | -9%[59 µM] | -17% | 20µM*
Cc1ccccc1CN1C(=O)CS/C1=N/N=C/c1ccco1 | 5% | 0% | 40µM* | ? | -22%
CCCCc1ccc(S(=O)(=O)NNC(=S)NCc2ccco2)cc1 | 12% | 11% | -8%[59 µM] | -11% | -24%
CC(C)c1ccc(C(=O)NC(=S)NCc2cccnc2)cc1 | 4% | 1% | -18%[59 µM] | ? | -30%
COc1ccc(C(=O)N/N=C/c2ccc(OC)c(COc3c(F)c(F)cc(F)c3F)c2)cc1 | -3% | 44% | ? | ? | -14%
Cc1cc(C)n2nc(CNS(=O)(=O)c3ccc([N+](=O)[O-])cc3)nc2n1 | 0% | 22% | 5% | -3% | -13%
Cc1nc2ccc(NC(=O)c3cccc(C(F)(F)F)c3)cc2o1 | -8% | 21% | -28%[59 µM] | 2% | -9%
CC(C)CC(=O)Nc1sc2c(c1C(=O)O)CCCCC2 | 26% | 19% | 71µM* | ? | -19%
CC(=O)c1c(C)[nH]c(C(=O)Nc2nc(-c3ccc(Cl)cc3)cs2)c1C | -1% | 1% | ? | 6% | -26%
COc1ccccc1C(=O)Nc1c(C(=O)NC(C)(C)C)oc2ccccc12 | 4% | 25% | -8%[59 µM] | 8%[57.1 µM] | -7%
O=C(CCc1nc2ccccc2c(=O)[nH]1)Nc1nc(-c2cccs2)cs1 | -1% | -14% | 45µM* | 2% | -19%
COC(=O)c1cc(NC2c3ccccc3C(=O)N2Cc2ccco2)cc(C(=O)OC)c1 (stereo unspecified) | 12% | 25% | -1% | -3% | -10%
COc1ccc(CC(=O)NNC(=S)Nc2ccccc2)cc1Br | 19% | 23% | ? | -6% | -14%
CC(C)N1CCN(S(=O)(=O)c2ccc3ccccc3c2)CC1 | 0% | ? | · | ? | 16µM*
COc1ccc(-c2nc(NC(=O)c3[nH]c(C)c(C(C)=O)c3C)sc2C)cc1 | -8% | -14% | 50µM* | ? | ?
COc1ccc(/C=C/C(=O)N(CC(C)C)CC(C)C)cc1Br | 14% | 45% | 13%[59 µM] | 4% | 5%
CCOc1ccc(NC(=O)C2CCCN(S(=O)(=O)c3ccc4[nH]c(=O)ccc4c3)C2)cc1 (stereo unspecified) | 1% | 6% | -8%[59 µM] | -24% | 50µM*!
